LANA-H2B inh – blockers of LANA interaction with H2A/H2B – biochemical, FP readout, HTS, primary screen; cell-free LANA-H2A/H2B peptide, fluorescence polarization; AID 2629, 2010; 320,000 tested, 0.6% active; inhibition, % (concentration not given with the values); Protein LANA1 (Human herpesvirus 8 type P (isolate GK18)), Q9QR71; in the data active means inhibition mostly above about 10%, no sharp cut-off; inactive means mostly below about 6.7%
EBV gp42 block – Epstein-Barr virus gp42 inhibitors, primary screen, biochemical, uHTS, fluorescence polarization; Fluorescence polarization binding assay, mP read-out; inhibition, % (tested at 21.74 µM); 220,000 tested, 0.42% active; in the data active means inhibition above about 50%
Keap1-Nrf2 PPI – Keap1-Nrf2 protein-protein interaction inhibitors, primary screen, biochemical, fluorescence polarization, single point; Keap1 Kelch-Nrf2 peptide fluorescence polarization, 1536-well; inhibition, % at 9.4 µM; 340,000 tested, 0.15% active; in the data active means inhibition above about 12%;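 further: human Keap1 Kelch domain with fluorescein labeled Nrf2 9mer peptide probe; higher means more block of Keap1 binding to Nrf2 peptide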
C-LANA FP – inhibitors of KSHV C-LANA binding to DNA, primary screen, biochemical, fluorescence polarization, FAM-LBS DNA, MBP-C-LANA, single point | Kaposi's sarcoma herpesvirus LANA C-terminal domain (residues 932-1162) DNA binding | inhibition, % at 9 µM | 340,000 tested, 0.078% active;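 active means highest replicate inhibition at or above 60% at 9 µM, even if other replicates fall short; inactive means all replicates below 60% inhibition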
GLD-1 TGE inh – GLD-1/TGE RNA complex disruptors, primary screen, biochemical, fluorescence polarization. Female germline-specific tumor suppressor gld-1 (Caenorhabditis elegans), Q17339. purified GLD-1 + fluorescein TGE RNA. inhibition, % at 5.96 µM. 320,000 tested, 0.44% active;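 active means percent inhibition above a per-plate cutoff, the plate mean of test compounds plus 3 SD, cut at about 30% in these data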
eLon inh – inhibitors of E. coli Lon protease, primary screen, biochemical, fluorescence polarization; inhibition, % at 7.94 µM; purified E. coli Lon protease; P0A9M0; 360,000 tested, 0.42% active; AID 602123, 2011; in the data active means inhibition above about 13%, passing the limit was not always enough
Each line names hits and unclear results; the compound was inactive in the other large screens. Rows were chosen to be rich in hits. Some 1.5% of all compounds tested hit in one or more screens of this group.

Cc1ccc(-n2ncc3c2CCCC3NC(=O)CSc2ccccn2)cc1C (stereo unspecified)	none (no result: EBV gp42 block)
Cc1cccc(-c2cccc(NC(=O)C3CCCN(C(=O)c4cccnc4)C3)c2)c1 (stereo unspecified)	none (no result: EBV gp42 block, GLD-1 TGE inh)
N#CC(c1nc2ccccc2nc1N1CCCC1)S(=O)(=O)c1cccs1 (stereo unspecified)	none
O=C(Cn1ccc2ccccc2c1=O)NCCC(=O)N1CCN(c2ccccc2)CC1	none (no result: EBV gp42 block)
O=C(COC(=O)Cc1cccc(F)c1)NC(=O)NC1CCCCC1	none (no result: LANA-H2B inh, EBV gp42 block, GLD-1 TGE inh)
COc1cccc(NC(=O)COC(=O)c2ccccc2F)c1	none
O=C(O)c1ccc(N2C(=O)CSC2=S)cc1	none (no result: EBV gp42 block)
O=C1NC(=S)S/C1=C\c1ccc(SCc2ccco2)o1	Keap1-Nrf2 PPI 20.7, C-LANA FP 99.5
COC(=O)[C@H]1C[C@@H]1[C@H](NC(=O)c1cc(C)on1)c1ccccc1	none
Cc1ccc(C(=O)OCC(=O)NC(C)C)cc1S(=O)(=O)N1CCOCC1	none
Cc1cc(C)c2nc(-c3ccccn3)cc(C(=O)n3cccn3)c2c1	none
CCOc1cc2c(cc1OCC)C(C(=O)O)C(c1cc(Br)c(O)c(OC)c1)N(C)C2=O (stereo unspecified)	LANA-H2B inh 14.6
CCCNC(=O)Cn1nc([N+](=O)[O-])c([N+](=O)[O-])c1C	none
CC(C)C(NS(=O)(=O)c1ccccc1)C(=O)N1CCN(C(=O)c2ccco2)CC1 (stereo unspecified)	none (no result: EBV gp42 block)
CCC(NC(=O)C1C2C=CC(C2)C1C(=O)O)c1ccc(C)cc1 (stereo unspecified)	LANA-H2B inh 103.5 (no result: EBV gp42 block)
CSc1cccc(NC(=O)COC(=O)c2ccccn2)c1	none (no result: EBV gp42 block)
O=[N+]([O-])c1ccc(N2N=C(c3ccco3)CC2c2ccccc2)cc1 (stereo unspecified)	EBV gp42 block 70.0
CCN(CC)c1ccc(C=C2C(=O)OC(c3ccccc3)OC2=O)cc1 (stereo unspecified)	EBV gp42 block 90.8
Cc1nn(C)c(C)c1S(=O)(=O)N(CC(=O)Nc1ccc2c(c1)OCO2)c1ccc(C(C)C)cc1	eLon inh 15.9
Cc1ccccc1C1=C/C(=C(\SS/C(C(=O)c2ccc(OCC(=O)O)c(Cl)c2Cl)=C2\C=C(c3ccccc3C)SS2)C(=O)c2ccc(OCC(=O)O)c(Cl)c2Cl)SS1	C-LANA FP 100 (no result: LANA-H2B inh, EBV gp42 block, GLD-1 TGE inh)
O=c1c2ccccc2nc2n1CC/C2=C\c1ccccc1[N+](=O)[O-]	EBV gp42 block 66 (no result: LANA-H2B inh, Keap1-Nrf2 PPI, C-LANA FP, GLD-1 TGE inh, eLon inh)
COc1ccccc1NC(=O)c1sc2nc(Cc3ccccc3)cc(C(F)(F)F)c2c1N	EBV gp42 block 73.9
CCCCCCc1cc2cc(C(N)=O)c(=N)oc2cc1O	EBV gp42 block 103 (no result: Keap1-Nrf2 PPI, C-LANA FP, eLon inh)
COc1cc(N2CCCC2)c(OC)cc1/C=C(/C#N)c1cccc(F)c1	EBV gp42 block 107.9
CCOC(=O)c1c(C)oc2c1c(C=NC1CCS(=O)(=O)C1)c(O)c1ccccc12 (stereo unspecified)	none
CC1CCC(NC(=O)CN2C(=O)NC3(CCCCCC3)C2=O)CC1 (stereo unspecified)	none (no result: EBV gp42 block)
Cc1ccc(COc2ccsc2C(=O)NNC(N)=S)cc1	none
O=C1NC(=S)S/C1=C\c1ccc(SCc2ccccc2)o1	none (no result: LANA-H2B inh)
CC(=O)N1c2ccccc2C(=O)C1N1CCCCC1 (stereo unspecified)	GLD-1 TGE inh 58.0
CN(C)CCCn1c(=S)[nH]c2ccccc2c1=O	none
O=S(=O)(/C=C/c1ccccc1)Nc1ccc(F)cc1	none
COC(=O)Cc1[nH]n(-c2ccccc2)c(=O)c1C=Nc1ccc(C)cc1	none
CCN(C(=O)Nc1ccccc1)c1ccccc1	LANA-H2B inh 17
COc1ccc(C2C3=C(CCCC3=O)N(CC(=O)O)C3=C2C(=O)CCC3)cc1Cl	none (no result: EBV gp42 block)
COc1ccc(OC)c(NC(=O)CC2(CC(=O)O)CCCC2)c1	LANA-H2B inh 19.5 (no result: EBV gp42 block)
COc1ccccc1N1CCN(C2CC(=O)N(c3cccc(Cl)c3)C2=O)CC1 (stereo unspecified)	LANA-H2B inh 21 (no result: EBV gp42 block)
Cc1ccc(C)c(C(=O)COC(=O)c2ccc(C)c(S(=O)(=O)N3CCOCC3)c2)c1	LANA-H2B inh 13.7 (no result: EBV gp42 block)

Assay outcomes (PubChem BioAssay)
